Each structure is given as a SMILES string. Screen size: about 340,000 compounds; about 1,700 (0.5%) were called active. The entries come from a sample that favours actives as a whole. Unmarked numbers belong to inactive results.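 Rule for the calls: active = compounds whose inhibition of the agonist-driven luminescence signal at 20 µM reaches about 50% (limit read from the data); inactive = the rest.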

The inhibition is the relative decrease from the control value, in per cent.

The assay deals with C-C chemokine receptor type 6 (Homo sapiens) (UniProt P51684). As to the kind of experiment: CCR6 receptor antagonists, primary screen, cell-based, CHO-K1, luminescence, beta-arrestin, uHTS (AID 493098).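 Note: cells stimulated with CCL20 at 14 nM final; plate controls were DMSO with CCL20 for no effect and DMSO without agonist for full effect.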 To be noted: CHO-K1 CCR6 PathHunter beta-arrestin, CCL20-stimulated, at 20 µM, hits give high values.
Sequence of C-C chemokine receptor type 6 (Homo sapiens) (P51684 whole entry, looked up): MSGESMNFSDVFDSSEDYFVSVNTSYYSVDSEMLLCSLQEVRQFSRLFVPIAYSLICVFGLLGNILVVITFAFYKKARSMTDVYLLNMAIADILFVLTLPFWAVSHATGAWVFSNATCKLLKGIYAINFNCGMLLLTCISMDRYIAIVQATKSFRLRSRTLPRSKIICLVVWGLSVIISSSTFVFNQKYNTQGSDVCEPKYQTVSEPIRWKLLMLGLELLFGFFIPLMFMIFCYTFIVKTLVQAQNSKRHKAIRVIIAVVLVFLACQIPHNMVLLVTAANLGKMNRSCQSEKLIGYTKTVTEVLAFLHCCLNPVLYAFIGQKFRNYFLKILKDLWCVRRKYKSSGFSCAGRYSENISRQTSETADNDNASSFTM
As for `c1nc(COc2nsnc2N2CCOCC2)cs1`, the inhibition was -2.16%. For the compound `O=C(CSc1cccc2cccnc12)N/N=C/c1cccnc1`, the inhibition is 61.7% (active). For `Cc1oc2c(c1C(=O)N1CCOCC1)C(=O)c1ccccc1C2=O` the value was -12.2%; for `CN(C)CCn1c2c(c(SCC(=O)NCc3ccccc3)nc1=O)CCC2`, 8.36%; for `CCC(=O)Nc1nc(C)c(C(=O)Nc2cccc(Cl)c2)s1`, 5.65%. Take `O=[N+]([O-])c1ccc(C=NN=Cc2ccc([N+](=O)[O-])cc2)cc1`: the inhibition is 9.6%. For `COc1ccc(C(=O)NCc2ccccc2C)cc1S(=O)(=O)NC1CCCC1`, the inhibition is 2.68%.

Take `O=C(COC(=O)CCc1c[nH]c(=O)[nH]1)Nc1ccccc1Cl`: the inhibition was -11.7%. As to `Cc1cc(C)nc(S/C=C/C(=O)c2ccccc2)n1`, the inhibition is 54.2% (active). `C=CCn1c(N)c(C(=O)OCC(C)C)c2nc3ccccc3nc21`: the inhibition is 56.9% (active).

For the compound `COc1cccc2sc(Nc3nc(C)c(C(C)=O)s3)nc12`, the inhibition was 52.1% (active). `CC(c1ccco1)N(C(=O)Nc1ccccc1)C1CCCCC1` (centres undefined): the inhibition is 3.12%.

Take `CCN(CC)CCCSc1nc2ccccc2s1`: the inhibition was -12.8%.

As to `CC1(C)CC[C@]2(C(=O)O)CC[C@]3(C)C(=CCC4[C@@]5(C)CC[C@H](O)C(C)(C)C5[C@H](O)C[C@]43C)[C@@H]2C1` (some centres undefined), the inhibition is -0.24%.

For the compound `CCOC(=O)c1c(C)[nH]c(C)c1S(=O)(=O)NCCCc1ccco1`, the inhibition was 0.21%. For the compound `CCOC(=O)CN1C(=O)C(=O)c2cc(C)ccc21`, the inhibition was 15.8%. `CCn1nc(C)c(CN2CCN(Cc3ccc(OC)c(C)c3C)C(CCO)C2)c1C` (centres undefined): the inhibition was 5.51%. Regarding `NS(=O)(=O)c1ccc(NC(=S)NNC(=O)c2cccs2)cc1`, the inhibition is 31.7%. As to `N#Cc1cccc(OC(=O)c2ccc3c(=O)n4c(nc3c2)CCC4)c1`, the inhibition was 9.54%. For `COC(=O)C1=C(C)N(C)C(C)=C(C(=O)OC)C1c1cccc(Br)c1` the value was 36.4%; for `Nc1ccccc1SC(C[N+](=O)[O-])c1ccccc1` (centres undefined), 62.7% (active).

On to `Cc1cc(C)nc(SCc2ccccc2C#N)n1`, for which the inhibition was -11.7%. For the compound `CN(C)/C=N/c1cc(=O)n(C)c(=O)n1CC1CC1`, the inhibition was -0.5%.

Consider `N#C/C(=C\C1=C(N2CCOCC2)C(=C\c2ccccc2)/CC1)C(=O)Nc1ccccc1F`, for which the inhibition was 37.8%.

Values taken from PubChem BioAssay AID493098 (Sanford-Burnham Center for Chemical Genomics, 2011).
